Unmarked numbers belong to inactive results. Inconclusive results are not listed. Entries that show only a call come without a potency. Activity calls are given as the source filed them. The call rests on the fitted dose curve; in most records, active means well fitted curve in the direction sought with a large enough effect; inconclusive means small, poorly fitted or top-dose-only effect, or another doubt; inactive means no such curve, though single readings can be large; an effect the other way counts as inactive or inconclusive.
Key:
[1] = target: T1, Hexokinase-4 (Homo sapiens) + Glucokinase regulatory protein (Homo sapiens) (UniProt P35557+Q14397); experiment: qHTS assay for inhibitors of recombinant human GCK-GKRP interaction: Diaphorase-coupled assay (AID 743205); details: G6PDH/diaphorase resorufin fluorescence; series mostly up to 57.5 µM
Procedure, shortened: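 Inhibitors of the GCK–GKRP complex relieve GKRP suppression of GCK, detected through a G6PDH–diaphorase cascade reducing resazurin. Human GST-GCK and FLAG-GKRP are used at 10 nM with 5 mM glucose and 0.4 mM ATP.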

[2] = target: T1, Hexokinase-4 (Homo sapiens) + Glucokinase regulatory protein (Homo sapiens); experiment: qHTS assay for inhibitors of recombinant human GCK-GKRP interaction: ADP-Glo assay (AID 743206); details: ADP-Glo luminescence, 60 min; series mostly up to 76.9 µM
Procedure, shortened: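 Pin-transferred compounds meet a 15 nM GST-GCK/15 nM FLAG-GKRP/2 uM S6P mix (dispense concentrations). ATP is then added to 0.4 mM final with 5 mM glucose, and the reaction runs 60 min at room temperature. ADP is quantified luminescently.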

[3] = target: T1, Hexokinase-4 (Homo sapiens) + Glucokinase regulatory protein (Homo sapiens); experiment: qHTS assay for inhibitors of recombinant human GCK-GKRP interaction: HTRF assay (AID 743207); details: recombinant GCK-GKRP HTRF binding, 60 min, with sorbitol-6-phosphate; series mostly up to 57.5 µM
Procedure, shortened: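 Steps: dispense GCK–GKRP complex (5 nM each, GST- and FLAG-tagged) with 2 uM S6P; pin in compounds; add XL665/Eu-cryptate-labelled antibodies; incubate 60 min at room temperature; read time-resolved FRET at 665 and 615 nm.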

[4] = qHTS Assay for Identifying Gametocytocidal Compounds (AID 743244); further: potency means the concentration at half of the fitted maximal effect;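 on max response: actives lower the fluorescent signal which means gametocytes are killed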; details: P. falciparum 3D7 stage III-V gametocytes, alamarBlue, 72 h; max response: hits give low values
Procedure, shortened: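 P. falciparum 3D7 stage III–V gametocytes (20,000 cells/well) were exposed to compounds for 72 h at 37 °C, 5% CO2. AlamarBlue was then added for 24 h; decreased resorufin fluorescence (Ex 525/Em 598 nm) indicated loss of viability.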

[5] = qHTS assay for measurement of the activity of small molecule inhibitors on Zika virus induced Caspase-3 activity in human iPSC derived neural progenitor cells (hNPCs) (AID 1224857); details: hNPCs ZIKV-induced caspase-3/7, Caspase-Glo luminescence, 6 h; series mostly up to 45.7 µM; further: nearly all actives have a fitted effect of over 65% in size; further: potency means the concentration at half of the fitted maximal effect
Procedure, shortened: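 hNPCs seeded 350 cells/well, cultured 16–20 h; compounds added 1 h before ZIKV (2 FFU/cell), 37 C 6 h. Caspase-Glo 3/7 luminescence after 30 min RT; % inhibition from induction scaled to uninfected (0%) and infected (100%) wells.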

[6] = qHTS assay for measurement of the activity of small molecule inhibitors on Zika virus induced Caspase-3 activity in human astrocytoma cells (AID 1224859); details: SNB-19 ZIKV-induced caspase-3/7, luminescence, 6 h; series mostly up to 45.7 µM; further: potency means the concentration at half of the fitted maximal effect
Procedure, shortened: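 Luminescence read-out (Caspase-Glo 3/7, 30 min RT) of caspase activity in SNB-19 cells infected 6 h with ZIKV, 2 FFU/cell, after 1 h compound pretreatment; % inhibition from induction normalised to uninfected (0%) and infected (100%) wells.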

[7] = qHTS assay for cell viability of the p53RE-bla HCT-116 cell line (AID 743292); details: p53RE-bla HCT-116 viability, ATP luminescence, 16 h; series mostly up to 95 µM; further: nearly all actives have a fitted effect of over 55% in size
Procedure, shortened: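 In this qHTS counter-screen, metabolically competent p53RE-bla HCT-116 cells were counted via their ATP content. Compounds were applied for 16 h at 37 C and luciferase-coupled luminescence was measured.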

T1 sequence (P35557 whole entry, looked up): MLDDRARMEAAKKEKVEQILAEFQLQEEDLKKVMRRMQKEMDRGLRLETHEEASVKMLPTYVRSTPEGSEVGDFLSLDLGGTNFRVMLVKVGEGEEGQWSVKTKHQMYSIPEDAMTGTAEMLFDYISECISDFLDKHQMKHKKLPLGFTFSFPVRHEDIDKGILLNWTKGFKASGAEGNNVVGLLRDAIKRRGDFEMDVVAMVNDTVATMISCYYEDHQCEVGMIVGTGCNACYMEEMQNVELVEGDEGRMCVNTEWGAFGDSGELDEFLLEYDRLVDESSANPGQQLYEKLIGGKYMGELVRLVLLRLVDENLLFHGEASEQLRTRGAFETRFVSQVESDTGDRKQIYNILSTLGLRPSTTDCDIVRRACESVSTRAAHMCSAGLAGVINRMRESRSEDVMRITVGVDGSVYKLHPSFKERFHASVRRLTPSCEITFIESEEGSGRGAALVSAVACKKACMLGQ
T1 sequence (Q14397 whole entry, looked up): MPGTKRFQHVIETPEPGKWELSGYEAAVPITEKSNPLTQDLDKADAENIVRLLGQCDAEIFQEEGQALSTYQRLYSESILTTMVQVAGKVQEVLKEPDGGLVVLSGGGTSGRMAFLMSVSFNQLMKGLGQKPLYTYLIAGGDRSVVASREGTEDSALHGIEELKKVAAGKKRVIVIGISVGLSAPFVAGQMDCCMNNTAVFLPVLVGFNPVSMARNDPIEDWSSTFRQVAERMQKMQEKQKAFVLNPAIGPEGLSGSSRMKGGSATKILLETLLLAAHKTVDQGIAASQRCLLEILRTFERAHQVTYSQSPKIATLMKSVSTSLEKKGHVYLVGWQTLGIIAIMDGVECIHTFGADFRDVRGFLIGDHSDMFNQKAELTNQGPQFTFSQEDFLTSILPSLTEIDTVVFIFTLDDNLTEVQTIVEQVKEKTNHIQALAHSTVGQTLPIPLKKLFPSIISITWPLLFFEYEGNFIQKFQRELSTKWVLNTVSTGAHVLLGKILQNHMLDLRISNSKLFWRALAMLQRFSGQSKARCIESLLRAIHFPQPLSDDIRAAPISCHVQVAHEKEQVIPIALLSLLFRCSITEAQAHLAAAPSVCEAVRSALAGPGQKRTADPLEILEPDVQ

Row | Compound | outcome [1] | Potency [2] | Potency [3] | Potency [4] | Potency [5] | Potency [6] | max response [4] | Potency [7]
1 | NC(N)=NC(=O)c1nc(Cl)c(N2CCCCCC2)nc1N | inactive | inactive | inactive | 0.891 µM (active) | inactive | inactive | – | –
2 | CCCCCCCC/C=C\CCCCCCCC(=O)NCCO | inactive | inactive | inactive | – | inactive | inactive | 8.34% | –
3 | CCCCCCCCCCCCCCCCCC(=O)OC(CC(=O)O)C[N+](C)(C)C (configuration not stated) | inactive | inactive | inactive | – | inactive | inactive | -2.89% | –
4 | COc1cc(OC)c(/C=C2/C(=O)Nc3ccccc32)c(OC)c1 | inactive | inactive | inactive | – | inactive | inactive | 33.5% | –
5 | NC[C@@H]1O[C@H](C23CC4CC(CC(C4)C2)C3)Cc2c1ccc(O)c2O | inactive | inactive | inactive | 1 µM (active) | inactive | inactive | – | –
6 | O=C(CCCCCN1CCN(c2ccccc2-c2ccccc2)CC1)NC1CCCc2ccccc21 (configuration not stated) | inactive | inactive | inactive | – | inactive | inactive | – | –
7 | C=C[C@H]1CN2CC[C@@H]1C[C@@H]2[C@@H](O)c1ccnc2ccc(OC)cc12 | inactive | inactive | inactive | – | inactive | inactive | – | –
8 | CCCCCCCCCCCCCCCC(=O)OC(CC(=O)O)C[N+](C)(C)C (configuration not stated) | inactive | inactive | inactive | – | inactive | inactive | -5.64% | –
9 | CN1CCc2cc(NC(=O)Nc3cccnc3)ccc21 | inactive | inactive | inactive | – | inactive | inactive | – | –
10 | O=C(c1cc(O)c(O)c([N+](=O)[O-])c1)c1ccccc1F | inactive | inactive | inactive | – | inactive | inactive | 18.1% | –
11 | C[C@@H](CN1CCC(Cc2ccccc2)CC1)[C@@H](O)c1ccc(O)cc1 | inactive | inactive | inactive | – | inactive | inactive | 31% | –
12 | Fc1ccc(C(OCCCc2cnc[nH]2)c2ccc(F)cc2)cc1 | inactive | inactive | inactive | – | inactive | inactive | – | –
13 | Cc1cc(NC(=O)Nc2ccc3c(ccn3C)c2)sn1 | inactive | inactive | inactive | – | inactive | inactive | 24.1% | –
14 | NC(=O)C(=O)O | inactive | inactive | inactive | – | inactive | inactive | 24.1% | –
15 | CC1(C)CCC=[N+]1[O-] | inactive | inactive | inactive | – | inactive | inactive | 7.42% | –
16 | CCCCCCCCc1ccc(-c2ccc(C(=O)O)cc2)cc1 | inactive | inactive | inactive | – | inactive | inactive | 11.5% | –
17 | Clc1ccc(N2CCN(Cc3c[nH]c4ncccc34)CC2)cc1 | inactive | inactive | inactive | – | inactive | inactive | – | –
18 | NCCCCC(=O)O | inactive | inactive | inactive | – | inactive | inactive | 12.2% | –
19 | Brc1c(Br)c(Br)c2n[nH]nc2c1Br | inactive | inactive | inactive | – | inactive | inactive | 10.7% | –
20 | N#C/C(=C\c1ccc(-c2cc(Cl)ccc2Cl)o1)C(=O)Nc1cccc2ncccc12 | inactive | inactive | inactive | – | inactive | inactive | -7.88% | –
21 | CC(C)(C=O)Cc1cc(C(C)(C)C)c(O)c(C(C)(C)C)c1 | inactive | inactive | inactive | – | inactive | inactive | 8.22% | –
22 | CN1C2CC(OC(=O)[C@H](CO)c3ccccc3)CC1C1OC12 (some centres not stated) | inactive | inactive | inactive | – | inactive | inactive | 21.9% | –
23 | O=C(O)CNC(=O)C(CS)Cc1ccccc1 (configuration not stated) | inactive | inactive | inactive | – | inactive | inactive | – | –
24 | NC[C@H]1O[C@@H](n2cnc3c(N)ncnc32)[C@H](O)[C@@H]1O | inactive | inactive | inactive | – | inactive | inactive | -2.15% | –
25 | O=S(=O)(c1cccc2c(I)cccc12)N1CCCNCC1 | inactive | inactive | inactive | – | inactive | inactive | – | –
26 | O=C(/C=C/c1ccc(O)cc1)c1ccc(O)cc1O | inactive | inactive | inactive | – | 2.82 µM (active) | 1.26 µM (active) | – | –
27 | N[C@@H](CC(=O)O)C(=O)O | inactive | inactive | inactive | – | inactive | inactive | 20.5% | –
28 | O=C(O)CCCC[C@@H]1CCSS1 | inactive | inactive | inactive | – | inactive | inactive | 7.49% | –
29 | c1cnc2c(c1)ccc1cccnc12 | inactive | inactive | inactive | 1.87 µM (active) | inactive | inactive | – | inactive

Source: PubChem BioAssay (NCATS)
